Screens from PubChem BioAssay.
ssDAF-12_act = S. stercoralis DAF-12 activation, primary screen. 370,000 tested, 1% active. HEK293 ssDAF-12/GRIP1 lit1-tk-luc reporter, luminescence; % of 3 µM dafachronic acid response. activation, % at 6.8 µM;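 active = activation above the mean over all tested compounds plus 3 SD, cut at about 0.9% in these data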;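 note: 0% = DMSO-only wells and 100% = 3 µM delta7-dafachronic acid wells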
hgDAF-12_ag = activates the H. glycines DAF-12 receptor ligand-binding domain. HEK293 GAL4-hgDAF12 UAS-luciferase reporter, agonist luminescence; normalized to butyrate control. activation, % at 6.8 µM. 370,000 tested, 1.8% active. AID 687014;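 active = activation above a cutoff set at the mean of all screened compounds plus 3 SD, cut at about 10% in these data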;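 note: 0% = DMSO wells and 100% = sodium butyrate wells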
DAX1_inh-1 = NR0B1 (DAX1) inhibition; AID 504766; 340,000 tested, 0.99% active; inhibition, % at 6.75 µM; P51843; HEK293 Gal4-DAX1 luciferase reporter, luminescence;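 active = inhibition above the mean over all tested compounds plus 3 SD, cut at about 4.2% in these data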;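 note: 0% = DAX1-transfected cells with DMSO and 100% = empty-vector control cells with DMSO; inhibition shows as a rise in luminescence from relieved DAX1 repression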
DAX1_inh-2 = DAX1 (NR0B1) inhibition, primary screen | HEK293T StAR-luciferase reporter, SF-1/DAX-1 repression relief | inhibition, % at 6.8 µM | 370,000 tested, 1.1% active;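 active = inhibition above the mean over all tested compounds plus 3 SD, cut at about 3.6% in these data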;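 note: 0% = DAX-1 cells with DMSO and 100% = cells lacking DAX-1 with DMSO; higher inhibition means more luminescence from relief of DAX-1 repression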
hcDAF-12_act = H. contortus DAF-12 activation, primary screen. HEK293 hcDAF-12 lit1-tk-luc reporter, luminescence; 0% DMSO, 100% Δ7-dafachronic acid. activation, % at 6.8 µM. 370,000 tested, 1.4% active;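 active = activation above the mean of all tested compounds plus 3 SD, cut at about 5.5% in these data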;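 note: 100% = response to 3 µM Δ7-dafachronic acid high control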
hgDAF12_conf = hgDAF-12 agonism, confirmation assay; shares compounds with hgDAF-12_ag; HEK293 GAL4-hgDAF12 luciferase reporter, agonist mode; percent of butyrate response; activation, % at 6.8 µM; 3,300 tested, 80% active;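 active = mean activation over triplicate wells above the hit cutoff derived from the earlier primary screen, cut at about 11% in these data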;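 note: 0% = DMSO low control and 100% = 2 mM sodium butyrate high control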
LXRb_DAF12_ctr = counter-screen for DAF-12 agonists: agonists of human LXR-beta. shares compounds with hgDAF-12_ag. HEK293 Gal4-LXR luciferase reporter, 24 h. activation, % at 6.8 µM. 3,300 tested, under 10 active. AID 743051;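 active = mean activation of the triplicate above a set limit carried over from the primary screen, none filed active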
Target sequence (P55055 whole entry, looked up, the tested form may be a part): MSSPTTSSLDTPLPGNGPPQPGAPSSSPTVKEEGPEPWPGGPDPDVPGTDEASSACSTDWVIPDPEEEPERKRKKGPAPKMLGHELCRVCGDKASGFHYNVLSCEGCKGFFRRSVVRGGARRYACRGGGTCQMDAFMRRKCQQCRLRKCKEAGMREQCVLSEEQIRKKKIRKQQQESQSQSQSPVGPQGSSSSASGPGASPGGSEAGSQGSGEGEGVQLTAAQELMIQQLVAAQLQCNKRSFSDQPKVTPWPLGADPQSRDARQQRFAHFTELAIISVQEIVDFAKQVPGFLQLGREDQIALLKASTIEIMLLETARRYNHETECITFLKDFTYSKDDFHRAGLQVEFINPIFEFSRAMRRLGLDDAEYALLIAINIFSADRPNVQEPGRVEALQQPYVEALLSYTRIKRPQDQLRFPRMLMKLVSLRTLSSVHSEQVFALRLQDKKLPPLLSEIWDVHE
Numbers without * were called inactive; · = not tested or not shown. In the library only some 4.1% were active in any assay of this set; here they are far more common.

SMILES ssDAF-12_act hgDAF-12_ag DAX1_inh-1 DAX1_inh-2 hcDAF-12_act hgDAF12_conf LXRb_DAF12_ctr
COc1ccc(Br)cc1CNCCc1ccc2c(c1)OCO2 -2 0 2 0 -1 · ·
Nc1c2c(nc3sc4c(c13)CCCC4)CCCCC2 0 14* 3 2 3 18* 1
O=C1NC(=O)C2(CCN(c3ccccc3)CC2)C(=O)N1 1 0 1 -1 0 · ·
COc1ccc(CN2Cc3cc(-c4ccc(OC)cc4)ccc3-n3nncc3C2)cc1 -1 14* · -2 2 3 0
COc1ccccc1/C=N/N=C(/N)N[N+](=O)[O-] -2 16* 0 0 0 1 0
